Experiment in all cases: NCI-60 one-dose screen, 48 h (100 = growth as untreated, 0 = no growth, -100 = all killed)
What all share (conditions): 10 µM

Experiment [1] concerns DU-145 prostate.
The subject of experiment [2] is K-562 leukemia.
The subject of experiment [3] is MALME-3M melanoma.
The test system of experiment [4] is MDA-MB-231 breast.
The test system of experiment [5] is RXF 393 renal.
For experiment [6], the system named is SF-268 CNS.
The subject of experiment [7] is SF-295 CNS.
The subject of experiment [8] is SF-539 CNS.
The subject of experiment [9] is UACC-257 melanoma.
Experiment [10] concerns M14 melanoma.
Experiment [11] relates to HCT-15 colon.
The subject of experiment [12] is SNB-75 CNS.
Experiment [13] concerns SNB-19 CNS.
The test system of experiment [14] is U251 CNS.
For experiment [15], the system named is PC-3 prostate.
Experiment [16] deals with SK-MEL-5 melanoma.
The subject of experiment [17] is UACC-62 melanoma.
The subject of experiment [18] is LOX IMVI melanoma.
In experiment [19] the test system is SK-MEL-28 melanoma.
Experiment [20] concerns HT29 colon.

Compounds without any hit were thinned out: in the full panel of roughly 83,000, 20% have a hit.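 Cells were grown in 96-well plates and exposed to the test compound at a single concentration for 48 hours; results are reported as percent growth, with values below 10 considered active.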 Unmarked numbers belong to inactive results. Calls of active or inactive are those of the source.

In PubChem BioAssay (NCI) one finds growth data, which are given here for 8 compounds.

Consider `COc1cc(C(=O)n2nc(N)c3c(C)cc(C)nc32)cc(OC)c1OC`, for which the growth was 93.3% in [1]; 18.2% in experiment [2]; 89% in experiment [3]; 87.7% in experiment [4]; 83.2% in experiment [5]; 79.1% in [6]. Further, the growth is 75.9% in experiment [7]; 64.6% in [8]; 90.9% in [9]; 80.2% in experiment [10]; 33.2% in experiment [11]; 57.9% in experiment [12]. Moreover, the growth is 98.4% in experiment [13]; 72.1% in [14]; 81.2% in experiment [15]; 73.8% in experiment [16]; 80.5% in experiment [17]; 54% in experiment [18]. Also, the growth in experiment [19] is 97.6%.
Regarding `COc1ccc(/C(CS(=O)(=O)c2ccccc2)=N\O)cc1`, the growth in [1] is 119%; in experiment [2], 103%; in [3], 106%; in experiment [4], 113%; in experiment [5], 92.1%; in experiment [6], 115%. Also, the growth in [7] was 88.5%; in experiment [8], 102%; in [9], 95.8%; in [10] it was 109%; in [11] it was 99.4%; in experiment [12], 87%. Moreover, the growth in experiment [13] is 101%; in [14], 93.9%; in experiment [15] it was 104%; in experiment [16] it was 95.8%; in experiment [17], 95.1%; in experiment [18], 111%. For the same compound, the growth in experiment [19] was 100%.
On to `C/C=C\COc1cc(C)c(Cl)cc1Cl`, for which the growth was 111% in experiment [1]; 114% in experiment [2]; 95.9% in [3]; 111% in experiment [4]; 96.2% in [5]; 114% in experiment [6]. Besides, the growth in experiment [7] was 99%; in experiment [8], 104%; in [9], 92%; in experiment [10], 112%; in experiment [11] it was 109%; in experiment [20], 114%. For the same compound, the growth in experiment [12] was 88.9%; in experiment [14] it was 94.6%; in experiment [15], 98.5%; in experiment [16] it was 99.6%; in experiment [17] it was 100%; in experiment [18], 106%. Also, in experiment [19], the growth is 104%.
For `COc1cc(C(c2c[nH]c3ccccc23)N2CCCC2)ccc1OCc1ccccc1` (stereo unspecified), the growth is 95.9% in experiment [1]; 71.2% in [2]; 81.8% in [3]; 58.4% in experiment [4]; 52.9% in experiment [5]; 74.6% in experiment [6]. Besides, the growth is 93.8% in experiment [7]; 4.28% (active) in [8]; 85.3% in [9]; 88.2% in experiment [10]; 77.1% in experiment [11]; 41.3% in experiment [12]. Also, the growth in experiment [13] was 87.5%; in experiment [14], 86%; in [15], 55.1%; in experiment [16], 75.6%; in [17], 60.9%; in [18], 68.9%. For the same compound, the growth in [19] was 98%.
As to `CCOC(=O)c1c(C(F)(F)F)n([O-])c2ccc(OC)cc2[n+]1=O`, the growth in [1] was 26.2%; in experiment [2], 2.01% (active); in experiment [3], 25.8%; in experiment [4] it was 19.8%; in [5] it was 41.9%; in experiment [6] it was 31.1%. For the same compound, the growth in experiment [7] is -36% (active); in [8] it was 48.8%; in [9], -5.73% (active); in experiment [10], 26.9%; in experiment [20] it was 48.1%; in experiment [12], 11.8%. The growth was 25.8% in [13]; 26.6% in experiment [14]; -3.79% (active) in experiment [15]; -29.4% (active) in experiment [16]; 22.8% in [17]; 31.2% in experiment [18]. In addition, the growth in experiment [19] was 60.8%.
For the compound `CCC(O)c1ccc(Br)cc1NC(=O)c1cccc(Cl)c1` (stereo unspecified), the growth is 27.9% in experiment [1]; 8.78% (active) in [2]; -3.37% (active) in experiment [3]; -1.69% (active) in experiment [4]; 16.3% in [5]; 18.7% in [6]. Besides, the growth was 9.43% (active) in experiment [7]; 2.67% (active) in [8]; 7.67% (active) in [9]; 0.116% (active) in experiment [10]; 28.5% in experiment [11]; 38.8% in experiment [12]. In addition, the growth in experiment [13] is 21.2%; in experiment [14] it was 11.7%; in experiment [15], 34.2%; in [16], 10.7%; in [17], -27.5% (active); in [18], 0.289% (active). Besides, the growth in experiment [19] is 29.3%.
Consider `COc1ccc(C(=O)/C=C/c2cc(-c3ccc4c(c3)OCO4)n[nH]2)cc1OC`, for which the growth in [1] is 39.7%; in experiment [2], 23.8%; in experiment [3] it was 94.4%; in [4] it was 58.3%; in [5] it was 38.6%; in [6], 45.4%. The growth in experiment [7] was 53.4%; in experiment [8], 42.2%; in experiment [9], 109%; in [10], 91.6%; in experiment [11], 52.1%; in experiment [20], 36.4%. Besides, the growth was 60.3% in [12]; 31.8% in experiment [14]; 81.7% in experiment [16]; 88.9% in experiment [17]; 47.5% in experiment [18]; 103% in [19].
As for `CC(C)C[C@H](NC(=O)Cn1ccc(Nc2ccccc2)cc1=O)B(O)O`, the growth is 38.9% in [1]; 39.1% in [2]; -11.7% (active) in experiment [3]; 48.9% in experiment [4]; -16.7% (active) in experiment [5]; 34.2% in experiment [6]. The growth in [7] is 37.8%; in experiment [8], -57.7% (active); in experiment [9], 7.65% (active); in experiment [10], 31.8%; in experiment [11] it was 72.1%; in experiment [12], 79.9%. The growth in experiment [13] was 68%; in [14] it was 65.9%; in experiment [15], 58.9%; in experiment [16], 2.17% (active); in experiment [17], 25%; in experiment [18], 3.14% (active). Moreover, the growth in experiment [19] is 10.6%.
